Test results from the supplement of paper PMC6555819.

Columns and labels:
Experiment in all cases: PBM binding z-score (relative to random genomic background probes); higher = stronger binding; sequences stand for … in GC…GCGATTGACAGCGTAGAATGAAGG
[1] = tested on: FXR:RXRa (NR concentration 270 nM, RXRa partner concentration 90 nM)
How it was run: (§1)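 For binding z-scores, the reference was random background probes on custom Agilent 4×180K protein-binding microarrays. These arrays were incubated 1 h with ligand-free nuclear receptor dimers in PBS pH 7.4, 2% milk, 0.02% Triton X-100, 1 mM DTT, 0.2 mg/mL BSA and 0.4 mg/ml salmon testes DNA. Fluorescence was scanned after antibody detection of each partner (one per run) and regression-normalized.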

[2] = tested on: LXRa:RXRa (NR concentration 270 nM, RXRa partner concentration 90 nM)
How it was run: as §1

[3] = tested on: LXRa homodimer (NR concentration 270 nM)
How it was run: as §1

[4] = tested on: LXRb:RXRa (NR concentration 270 nM, RXRa partner concentration 90 nM)
How it was run: as §1

[5] = tested on: LXRb homodimer (NR concentration 270 nM)
How it was run: as §1

[6] = tested on: PPARa:RXRa (NR concentration 270 nM, RXRa partner concentration 90 nM)
How it was run: as §1

[7] = tested on: PPARg:RXRa (NR concentration 180 nM, RXRa partner concentration 90 nM)
How it was run: as §1

[8] = tested on: PPARg:RXRa 270nM:90nM, anti-RXR (NR concentration 270 nM, RXRa partner concentration 90 nM)
How it was run: as §1

[9] = tested on: PPARg:RXRa 30nM:10nM, anti-RXR (NR concentration 30 nM, RXRa partner concentration 10 nM)
How it was run: as §1

[10] = tested on: PPARg:RXRa 90nM:30nM, anti-RXR (NR concentration 90 nM, RXRa partner concentration 30 nM)
How it was run: as §1

[11] = tested on: PPARg:RXRa DBDmut IVT, anti-RXR (DBD mutation: RXRa K156A/R161A, NR concentration 270 nM, RXRa partner concentration 90 nM)
How it was run: as §1

[12] = tested on: PPARg:RXRa IVT, anti-PPARg (NR concentration 270 nM, RXRa partner concentration 90 nM)
How it was run: as §1

[13] = tested on: PPARg DBDmut:RXRa IVT, anti-PPARg (DBD mutation: PPARg1 K132A/R137A, NR concentration 270 nM, RXRa partner concentration 90 nM)
How it was run: as §1

[14] = tested on: PPARg DBDmut IVT, anti-PPARg (DBD mutation: PPARg1 K132A/R137A, NR concentration 270 nM)
How it was run: as §1

[15] = tested on: PPARg homodimer (NR concentration 180 nM)
How it was run: as §1

[16] = tested on: PXR:RXRa (NR concentration 270 nM, RXRa partner concentration 90 nM)
How it was run: as §1

[17] = tested on: PXR homodimer (NR concentration 270 nM)
How it was run: as §1

[18] = tested on: RARa:RXR (NR concentration 270 nM, RXRa partner concentration 90 nM)
How it was run: as §1

[19] = tested on: RARa homodimer (NR concentration 270 nM)
How it was run: as §1

[20] = tested on: RARb:RXRa (NR concentration 270 nM, RXRa partner concentration 90 nM)
How it was run: as §1

Sequence	PBM binding z-score [1]	PBM binding z-score [2]	PBM binding z-score [3]	PBM binding z-score [4]	PBM binding z-score [5]	PBM binding z-score [6]	PBM binding z-score [7]	PBM binding z-score [8]	PBM binding z-score [9]	PBM binding z-score [10]	PBM binding z-score [11]	PBM binding z-score [12]	PBM binding z-score [13]	PBM binding z-score [14]	PBM binding z-score [15]	PBM binding z-score [16]	PBM binding z-score [17]	PBM binding z-score [18]	PBM binding z-score [19]	PBM binding z-score [20]
TCTATTACTTGATTAGGGCAACCGAAACAGCGGA	0.823	0.881	0.41	0.812	0.945	0.975	0.4	1.9	3.76	2.94	2.08	1.45	0.681	1.58	0.91	0.583	0.132	0.779	1.04	0.983
CCGACTGGGGCAAAGGTTATCATACTCAGTACGA	1.81	1.66	0.176	1.87	-1.04	5.54	10.5	9.03	8.6	9.34	4.35	5.85	-0.186	0.138	2.13	2.11	-0.0954	3.14	-0.00422	2.08
TCGAGTAGGTTAGTCGGGGCATTGAGCCAACATA	-0.211	-0.326	-0.78	0.048	-1.23	0.416	-0.175	0.835	1	0.777	2.07	2.19	-0.804	-1.03	-0.25	-0.121	-0.392	0.186	-0.979	0.355
TCGAGTAGTTTAGGGGCATTCAGAATGGCGTCGA	-0.0607	0.048	-0.581	0.829	-0.452	0.549	-0.393	0.237	0.631	0.559	0.75	-0.281	-0.799	-1.01	-0.288	0.444	-0.187	0.532	-0.906	0.653
TTACCAACGTGAAGGTCGTTGATCCCTCTGTAGA	1.87	1.9	0.292	1.88	-0.33	1.35	0.00743	0.541	0.511	0.656	0.422	-0.0578	-0.0855	-0.0405	0.497	1.42	0.561	1.13	-0.198	0.811
CCTAGTTGGTCAAGGTCACAAACGCTATAGGTAC	3.97	3.32	1.64	3.45	0.933	3.93	3.16	3.43	1.09	2.53	2.22	3.73	1.23	1.64	2.99	3.94	1.93	4.17	2.34	4.05
CCGACTGGGGCTAGGTTACCATAACGCACAGCCA	-0.553	-0.225	-0.483	-0.184	-0.938	-0.107	0.784	0.0405	-0.564	-0.369	0.166	0.0447	-1.21	-1.97	-0.278	-0.509	-0.572	-0.318	-0.21	0.392
CGTACTGGGCCAAAAAGGTCATTGATGCCGATAA	3.72	4.43	2.93	4.25	0.293	4.69	3.65	4.22	1.71	3.72	4.13	3.76	-0.0861	-0.32	3.08	4.6	3.5	4.94	1.6	3.87
TCTGGTAGGTCAGTTGGTCAGCTAACGAGCTGCC	1.49	1.41	0.0494	1.09	0.418	2.17	1.6	2.93	2.4	2.47	3.49	4.52	-0.0249	-0.0633	1.33	0.675	-0.287	0.778	0.532	3.62
CGTCCAAGGTCAGCAGGTCAGTGACAGCGACGTG	5.75	3.99	0.47	2.99	-0.142	4.63	3.93	4.53	1.26	2.97	3.56	3.56	-0.271	-0.196	4.58	3.79	0.701	5.22	2.42	5.27
TTACCAAGGTGAGCTGAGGTCGCTGATCCAACTC	1.17	0.578	-0.612	0.416	-1.44	1.52	0.0966	1	-0.104	0.763	1.38	1.87	-1.62	-0.0566	-0.197	3.58	-0.341	1.5	-1.47	1.95
ATATGTAGGTGATCGGGTCATTCAGTTTGCGCAT	1.36	1.47	0.268	1.79	0.875	4.72	6.45	5.32	3.24	5.22	7.23	7.11	1.94	2.7	1.86	3.27	6.72	2.77	0.81	2.01
TAACCTAGGTCATTCAGGGGCCAGTATAGAAAGC	5.52	5.3	3.1	3.98	2.09	4.46	3.45	4.12	1.61	3.03	3.77	4.77	0.824	0.744	2.96	3.09	0.651	4.06	0.531	4.33
CCAGACAGGTGAGAAGGTAACTTAGCCTCGATTA	0.0387	0.133	-0.108	0.0826	-0.355	0.501	0.351	0.351	-0.0164	0.0696	0.936	0.458	0.104	-0.619	1.19	-0.169	0.402	0.0746	0.973	0.689
TCTAGTTGGTCAGGGAGGTCACACACGACGGGTA	3.15	3.3	2.44	3.24	1.66	3.72	2.28	3.13	3.27	3.23	2.21	3.14	0.418	0.586	2.66	4.14	1.55	4.2	1.51	3.63
CCTTACGGGTCAATCCAGGTTATAGCATCGGAGT	5.24	6.46	0.547	4.05	0.285	4.76	3.53	3.75	1.26	2.54	3.11	3.6	0.439	-0.233	1.18	5.42	0.705	3.74	0.489	3.44
CCTTACGGATCACGAGGTTATAGCACGACGAGCG	0.639	1.1	0.818	1.11	0.481	1.48	1.06	0.294	0.0325	0.104	0.221	0.106	-0.412	0.232	1.02	1.02	0.695	1.36	0.995	0.621
CCTAGCAGGCCAGGGTCACTCATGCATTTCGCTT	1.41	1.5	-0.432	1.72	-0.832	2.91	0.947	1.24	-0.332	0.442	-0.158	1.27	-1.04	-1.56	0.688	2.19	-0.121	2.67	-0.129	2.38
CGTCCAACGTCAAAGGTCAGTGAAGAGATGACGG	2.97	3.2	0.576	2.94	0.0829	4.04	3.28	4.92	2.64	4.72	-0.294	1.63	-0.376	-0.0246	3.55	3.58	0.376	5.04	1.79	4.24
CAAACTAGGTCAAGTTCAAAGTCGGTTTGTGCCA	5.99	4.84	4.22	3.64	1.37	5.81	8.91	7.48	5.88	7.46	8.65	8.81	3.54	4.23	3.54	5.1	6.98	3.97	1.55	4.88
AATACAGGGTCATCGTAGGCCACAGTACGCACAG	7.48	6.72	3.33	4.97	1.33	5.98	7.16	6.32	2.8	5.05	3.1	4.6	2.5	1.08	2.97	5.59	0.511	5.47	1.06	4.59
CGTCAAAGTTCAACTCAGGTAACGTAAAGCACGC	7.13	6.43	4.59	4.35	1.99	5.08	4.66	5.43	2.08	4.01	0.639	2.02	0.699	0.924	4.03	5.4	3.74	4.37	1.92	5.15
CCTATCAGTTGACCATAAGGGCAACCGAAGCTCG	0.965	0.314	0.218	0.583	0.56	0.693	0.456	0.233	-0.0186	0.0779	-0.0435	0.067	-0.241	0.0861	1.5	0.754	0.186	1.14	0.698	1.6
TCTTGTAGACCAAAGGTTAAGAAAGCCGAAGCCT	1.29	1.9	-0.151	1.82	-0.338	4.78	8.36	8.52	8.06	9.8	2.06	3.9	0.87	0.749	0.811	1.58	-0.8	2.39	-0.178	2.03
GGAACGAGGGCAATCGAGTTGATAGCATGGCGAT	0.644	0.434	-0.647	-0.187	-0.883	1.38	1.12	0.753	-0.285	0.268	3.45	2.82	-0.0288	-1.1	-0.25	3.29	0.305	0.677	-0.463	1.6
ATCGAAAGGTCGAAGGTGAGTATCCCCACCCGAA	3.99	3.46	0.139	2.58	0.489	4.42	4.5	4.68	2.04	3.58	0.0448	2.14	0.338	0.675	1.12	2.87	-0.31	3.89	0.365	3.68
CGAACTAGGTCAAGGACAGTGACTCTCCGCACGC	3.47	2.28	0.349	1.58	-0.267	4.79	7.35	6.66	3.92	6.28	8.38	8.3	1.83	0.467	1.66	1.37	-0.264	2.54	0.541	3.95
CCTCGGATGACAGAAGGTCAGAGCTGTCCGCTTT	1.3	1.79	0.493	1.37	0.0484	2.01	0.0217	0.56	-0.64	0.0995	0.0182	-0.0257	-1.19	-1.32	1.51	1.5	0.235	1.85	0.773	2.59
